# Test results reported in PubChem BioAssay AID2501 (Southern Research Specialized Biocontainment Screening …, 2010).
# The campaign covered roughly 2,200 compounds. About 1,200 (55%) were called active. So high a share suggests a set chosen from earlier hits. This is one part of the list. Unmarked numbers belong to inactive results. The limit is not given here; nearly all actives have IC50 up to about 92 µM.
# Test: counter assay for TAg ATPase ADP read-out – biochemical, ADP-Hunter, fluorescence, counter-screen (AID 2501);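 also: purified T antigen ATPase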;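 as to inhibition: 0% = enzyme with vehicle and 100% = reference inhibitor wells; higher means more inhibition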
# Details: series mostly up to 100 µM; inhibition: at the top concentration
Structure (SMILES),IC50,inhibition
CCOC(=O)CSCCOc1ccc(C=C2C(=O)NC(=O)NC2=O)cc1OC,–,-17.2%
O=C(CN1CCCC1=O)N1CCOCC1,–,13.2%
CCOc1cccc(OCC)c2c(C)[n+](CC3CCCO3)c(C)c1-2 (configuration not stated),–,-27.2%
COc1cc2c(cc1OC)CC[N+](C)=C2,–,10.2%
COc1ccc(N2C(=O)/C(=C/c3ccco3)C(=O)NC2=S)cc1,–,20.8% [at 50 µM]
O=C(O)CCn1cc(C=C2C(=O)NC(=S)NC2=O)c(-c2cccc(Cl)c2)n1,–,11.7%
CC(C)Nc1ccc(Nc2ccccc2)cc1,5.82 µM (active),–
CCc1c(C)nc(N)nc1N1N=C1SC(C(C)=O)C(C)=O,–,9.54%
O=C1NC(=S)NC(=O)C1=Cc1ccc2c(c1)CCN2CCCCl,–,8.61%
CN(C)c1ccc(NC(=O)CN2CCC(O)(c3ccccc3)CC2)cc1,2.88 µM (active),–
CN(c1ccc(OCC(=O)N2CCN(C/C=C/c3ccccc3)CC2)cc1)S(=O)(=O)c1cccs1,–,28.9%
CCN1CCN(c2ccc(N)cc2C)CC1,4 µM (active),–
CCN(CC)C(=O)c1ccc2c(c1)C1C(Cl)C(Sc3ccccc3[N+](=O)[O-])CC1C(C(=O)O)N2 (configuration not stated),–,-62%
O=C1NC(=S)N(c2ccc(F)cc2)C(=O)/C1=C\c1ccoc1,–,21.9%
CCCN1CCc2cccc3c2[C@H]1Cc1ccc(O)c(O)c1-3,–,-48.6%
N/C(=N\N=C/c1ccc(-c2ccc(O)c(C(=O)O)c2)o1)N[N+](=O)[O-],–,10.8%
Nc1ccc2c(c1)Cc1ccccc1-2,4.77 µM (active),–
NS(=O)(=O)c1ccc(-c2ccc(C=C3C(=O)NC(=S)NC3=O)o2)cc1,–,-13.7%
Cc1cccc(N2C(=O)NC(=O)/C(=C/c3ccc(-c4ccc(C(=O)O)c(Cl)c4)o3)C2=O)c1,–,-17.8%
NCCc1c[nH]c2ccc(O)cc12,10.5 µM (active),–
O=C1NC(=O)C(=Cc2cc3c(cc2[N+](=O)[O-])OCO3)C(=O)N1,–,-5.04%
CC1CN=C(Nc2ccc(N(C)C)cc2)S1 (configuration not stated),7.09 µM (active),–
CN(C)c1ccc(NC(=O)CN2C3CCCC2CC(NC(=O)c2ccccc2)C3)cc1 (configuration not stated),3.12 µM (active),–
CCCCN1C(=O)/C(=C/C=C/c2ccco2)C(=O)NC1=S,–,-21.3%
O=C1NC(=O)C(=Cc2ccc(-c3cc(Cl)ccc3[N+](=O)[O-])o2)C(=O)N1,–,2.85%

Structure (SMILES),IC50,inhibition
CP(=O)(Nc1ccccc1)C(Cl)(Cl)Cl (configuration not stated),–,-27.6%
O=C1NC(=O)N(c2ccccc2)C(=O)/C1=C\c1ccc([N+](=O)[O-])s1,–,18.4%
COc1cc(/C=C2\C(=O)NC(=O)N(CCc3ccc(F)cc3)C2=O)ccc1O,6.23 µM (active),–
O=c1c2ccccc2[se]n1-c1ccccc1,10.9 µM (active),–
CCN(CC)c1ccc(N=Cc2c(O)n(-c3ccccc3C)c(=O)[nH]c2=O)cc1,7.13 µM (active),–
COP(=S)(OC)SCN1C(=O)c2ccccc2C1=O,–,1.36%
COc1ccc(N2C(=O)/C(=C/c3ccc(C)o3)C(=O)NC2=S)c(OC)c1,–,-2.21%
N#CSCC(=O)N1c2ccccc2CCc2ccccc21,–,-23.4%
NS(=O)(=O)c1ccc(-c2ccc(C=C3C(=O)NC(=O)NC3=O)o2)cc1,–,14%
O=c1[nH]c(=O)n(Cc2ccccc2)c(O)c1/C=C1\C=Nc2ccccc21,–,-2.85%
CNC(=O)Oc1ccc2ncccc2c1,24.1 µM (active),–
Cc1cc(/C=C2\C(=O)NC(=O)N(c3ccc(Cl)cc3)C2=O)c(C)n1-c1sc2c(c1C#N)CCCC2,–,-16.8%
O=C1NC(=S)NC(=O)C1=Cc1cccn1-c1ccc(O)cc1,–,20.7% [at 50 µM]
O=C(O)c1c[nH]c2ccc(S(=O)(=O)N(CCCl)CCCl)cc12,–,-5.36%
C=C(C=O)CC1CC(O)[C@]2(C)OC3CC4OC5C[C@]6(C)O[C@]7(C)CCC8OC9C[C@]%10(C)OC%11C(C)=CC(=O)OC%11CC%10OC9C[C@@H](C)C8OC7CC6O[C@]5(C)CC5OC5C4OC3CC2O1 (some centres not stated),–,8.3%
COc1cccc(N2C(=O)NC(=O)/C(=C\c3ccc([N+](=O)[O-])s3)C2=O)c1,–,17.5%
CN(C)c1ccc(NC(=O)CN2C(=O)CN=C(c3ccccc3)c3ccccc32)cc1,9.96 µM (active),–
Cc1ccccc1-n1c(O)c(C=Nc2ccc(N(C)C)cc2)c(=O)[nH]c1=O,5.9 µM (active),–
COc1cc(C=C2C(=O)NC(=O)NC2=O)ccc1O,19.6 µM (active),–
CC1=NCCc2c1[nH]c1cc(O)ccc21,4.35 µM (active),–
CCN(CC)c1ccc(N=Cc2c(O)n(-c3cc(OC)ccc3OC)c(=O)[nH]c2=O)cc1,6.82 µM (active),–
Cc1ccc2c(c1)=C/C(=C\c1c(O)[nH]c(=O)[nH]c1=O)C(=O)N=2,–,1.86%
O=c1[nH]sc2cc(F)ccc12,–,7.46%
N/C(=N\N=C\c1ccc(O)cc1O)N[N+](=O)[O-],4.1 µM (active),–
CCC(C)N1C(=O)NC(=O)C2(Cc3c(ccc4ccccc34)N(C)C2)C1=O (configuration not stated),23.3 µM (active),–

Structure (SMILES),IC50,inhibition
CN1C(=O)/C(=C/C=C/c2ccco2)C(=O)NC1=S,–,0.73%
Cc1nc2cc([N+](=O)[O-])ccc2c(=O)n1-c1ccc(Br)cc1,–,-52.8%
CCN(CC)c1ccc(/C=C2\C(=O)NC(=O)N(Cc3ccco3)C2=O)cc1,–,11.5%
O=C(O)CCC(=O)NCCC1=c2ccccc2=N/C1=C\c1c(O)n(Cc2ccc(F)cc2)c(=S)[nH]c1=O,–,-17.4%
COc1cccc(-n2c(/C=C/c3ccc(O)c(O)c3)nc3ccccc3c2=O)c1,7 µM (active),–
N#Cc1c(/N=C/c2c(O)n(Cc3ccco3)c(=O)[nH]c2=O)sc2c1CCCC2,27.2 µM (active),–
O=C1NC(=O)N(c2ccc(Br)cc2)C(=O)/C1=C/c1ccsc1,–,-9.71%
O=C1NC(=O)C(=Cc2csc3ccccc23)C(=O)N1,–,4.76%
CCCCC(=O)N/N=C/c1c(O)n(Cc2ccco2)c(=O)[nH]c1=O,–,9.68%
CN(C)[C@@H]1C(=O)C(C(N)=O)=C(O)[C@@]2(O)C(=O)C3=C(O)c4c(O)cccc4[C@@](C)(O)[C@H]3[C@H](O)[C@@H]12,inactive,–
COc1ccc(/C=C2/C(=O)N(Cc3ccco3)C(=O)N(C(C)C)C2=O)cc1,–,23%
CCN1C(=O)C(=C/C=C/c2ccco2)C(=O)N(CC)C1=S,–,-52.2%
CCCNC(=O)N1C2CCC1CC(O)(c1cccnc1)C2 (configuration not stated),–,-23%
O=C1NC(=O)N(Cc2ccco2)C(=O)/C1=C/c1cccn1CCOc1ccccc1Cl,–,-6.99%
O=c1[nH]c(=S)n(-c2ccccc2F)c(O)c1C=Nc1ccc(N2CCOCC2)cc1,5.34 µM (active),–
CCCCN1C(=O)/C(=C/c2ccc(N(C)C)cc2)C(=O)N(Cc2ccco2)C1=O,–,13.8%
CN1C(=O)NC(=O)/C(=C/c2ccc([N+](=O)[O-])o2)C1=O,–,6.64%
O=C1N[C@H](Cc2ccccc2)C(=O)N2[C@@H]3[C@H](C[C@@H]12)c1ccccc1N3OOSc1ccccc1,–,-26.1%
CN1CCN(/N=C/c2c[nH]c3ccccc23)CC1,6.59 µM (active),–
O=c1cc(-c2ccc(O)c(O)c2)oc2cc(O)cc(O)c12,8.07 µM (active),–
C=CCN1C(=O)/C(=C/c2cc(C)n(-c3cccnc3)c2C)C(=O)NC1=S,–,-0.68%
COc1cc2c(cc1OC)-c1c(OC)c(OC)cc3c1[C@H](C2)[N+](C)(C)CC3,–,6.19%
O=C1NC(=O)N(c2ccccc2)C(=O)/C1=C/c1ccc([N+](=O)[O-])s1,–,6.79%
CCOc1ccc(N2C(=O)NC(=O)/C(=C\c3ccccc3[N+](=O)[O-])C2=O)cc1,–,19.3%
O=C(O)c1cccc2c1NC(C(=O)O)C1CC(Sc3ccccc3[N+](=O)[O-])C(Cl)C21 (configuration not stated),–,-28.6%

Structure (SMILES),IC50,inhibition
CN1CCc2cc(O)cc3c2[C@H]1Cc1ccc(O)c(O)c1-3,–,-56.5%
O=C(c1ccc2nc(-c3ccco3)c(-c3ccco3)nc2c1)N1CCC2(CC1)OCCO2,–,-35.8%
O=C1NC(=O)C(=Cc2ccc(-c3ccccc3[N+](=O)[O-])o2)C(=O)N1,–,11.2%
Cc1ccccc1N1C(=O)NC(=O)/C(=C\c2cnn(-c3ccccc3)c2)C1=O,–,26.2%
Cc1ccc(/C=C2\C(=O)NC(=S)N(c3cccc(F)c3)C2=O)o1,–,3.87%
O=C1NC(=O)N(c2ccccc2F)C(=O)/C1=C/c1ccc(Sc2nc3ccccc3[nH]2)o1,–,11.5%
Oc1ccc(C[C@H]2NCCc3cc(O)c(O)cc32)cc1O,–,-137%
CNC(=O)Oc1ccc(-c2cn3cc(Cl)ccc3n2)cc1,–,15%
COc1cccc(C(=O)NC2CC3CCCC(C2)N3CC(=O)Nc2ccc(N(C)C)cc2)c1 (configuration not stated),3.14 µM (active),–
CC[C@H](C)/C=C(C)/C=C/C1=CC2=C(Cl)C(=O)[C@@](C)(OC(C)=O)C(=O)C2=CO1,–,-25.2%
CCN1C(=O)/C(=C\c2ccc([N+](=O)[O-])s2)C(=O)NC1=S,–,28.9%
CNC(C)Cc1ccccc1Sc1ccc(O)cc1 (configuration not stated),2.47 µM (active),–
C[C@]12CC[C@@H]3c4ccc(O)c(O)c4CC[C@H]3[C@@H]1CC[C@@H]2O,–,-196%
CCOc1ccccc1N1C(=O)NC(=O)/C(=C/c2ccc3c4c(cccc24)CC3)C1=O,–,5.91%
NC(N)=Nc1ccc2[nH]c3c(c2c1)C[C@@]1(O)[C@H]2Cc4ccc(O)c5c4[C@@]1(CCN2CC1CC1)[C@H]3O5,–,7.88%
CCCN1CCc2cc(O)cc3c2[C@H]1Cc1ccc(O)c(O)c1-3,–,-61.6%
O=C1NC(=O)N(c2ccccc2)C(=O)/C1=C\C=C\c1ccccc1,–,24%
O=C1NC(=O)N(c2ccccc2)C(=O)/C1=C/C=C/c1ccco1,–,12.3% [at 50 µM]
COC(=O)C1=Nc2ccccc2/C1=C\c1c(O)n(-c2ccc(OC)cc2)c(=O)[nH]c1=O,–,4.61%
Oc1ccc(/C=N/NP(=S)(c2ccccc2)c2ccccc2)cc1O,35.3 µM (active),–
Cc1cc(C=C2C(=O)N(C)C(=S)N(C)C2=O)c(C)n1-c1ccncc1,–,1.6%
O=C1NC(=O)C(=Cc2ccc(OCCOc3ccc([N+](=O)[O-])cc3)cc2)C(=O)N1,–,-3.74%
